About 83,000 compounds went through this panel and 20% of them were active in at least one assay; those are over-represented in the sample as a whole.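 Results are percent growth after 48 hours of single-concentration exposure. 100 means growth as in untreated cells, lower positive values show inhibition; negative values down to -100 show cell death.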 Unmarked numbers belong to inactive results. Active and inactive are the calls of the source.

This note sets out measurements from PubChem BioAssay (NCI).

This test deals with SK-MEL-2 melanoma. In words: NCI-60 one-dose screen, 48 h (100 = growth as untreated, 0 = no growth, -100 = all killed). The note with it: 10 µM unless noted. The procedure:
Growth inhibition of the SK-MEL-2 human tumor cell line is measured as a screen for anti-cancer activity. Cells are grown in 96 well plates and exposed to the test compound for 48 hours. Compounds are tested at a single concentration, which is 10^-5 M for most compounds. The reported endpoint is percent growth (GI% or GIPRCNT), where numbers from 0 - 100% represent growth inhibition, and numbers from -100% - 0 represent cell death. For example, a value of 40 represents 60% growth inhibition. A value of 0 means no net growth occurred over the course of the experiment. A value of -40 indicates 40% of cells at the beginning of the experiment died by the end of the experiment. A value of -100 means all cells are dead at the end of the experiment.
NCI-60 Human Tumor Cell Lines Screen was performed using the standard one-dose NCI protocol, which is described in more detail at https://dtp.cancer.gov/discovery_development/nci-60/default.htm.
Compounds with GIPRCNT values below 10 were considered active. Activity score was based on GIPRCNT using the following formula: […]
Score is 0 for GIPRCNT values of 100 or above, 50 for GIPRCNT values of 0, and 100 for GIPRCNT values of -100.
In the case of `COc1ccc2cc(Cn3cc[n+](Cc4ccc5ccccc5c4)c3)ccc2c1`, the growth was -15.8% (active). For the compound `Cc1nc2ccccc2c(/C=C/c2ccc(C(F)(F)F)cc2)c1C(=O)/C=C/c1ccccc1`, the growth was -43.6% (active).

Take `Fc1ccc(CNc2c3ccccc3nc3ccccc23)cc1`: the growth is 43.8%.

Take `Cc1ncc(C(=O)Nc2ccc(CN3CCN(C)CC3)c(C(F)(F)F)c2)cc1C#Cc1cnc(N)c2cnccc12`: the growth was -85.3% (active). The figure for `NS(=O)(=O)c1ccc(N/C=C/C(=O)c2cc3ccccc3oc2=O)cc1` is 109%; for `COc1cc(/C=C/c2cc(/C=C/c3ccc(O)c(OC)c3)n(C(=O)Nc3ccc(F)cc3)n2)ccc1O` it is -27.1% (active). As to `COc1ccc(OC)c(-c2cn3nc(-c4c[nH]c5ccc(Br)cc45)sc3n2)c1`, the growth was 86.3%.

As for `O=C1CCC(C(=O)NN(c2ccccc2)c2ccccc2)N1` (stereo not given), the growth is 105%. `COc1ccc2cc(-c3cnc4nonc4n3)ccc2c1`: the growth was 52.7%. For the compound `Cc1ccc(-c2csc(NC(=O)N3CCN(c4cc5c(cc4F)c(=O)c(C(=O)O)cn5C4CC4)CC3)n2)cc1`, the growth was -26.3% (active).

Regarding `Nc1c(C(=O)Nc2ccncc2)sc2nc3c(cc12)CCCCC3`, the growth was 93.7%.

Consider `CN1CCN(CCOc2ccc(-c3cnc4c(-c5ccc(C(F)(F)F)cc5)cnn4c3)cc2)CC1`, for which the growth was 63.3%. On to `CCc1ccc(CCC(=O)Nc2ncc(Cc3ccc(Cl)cc3)s2)o1`, for which the growth was 44.1%. Consider `C[N+](C)(C/C=C/c1ccccc1)Cc1ccccc1`, for which the growth is 93.7%. With `O=C(CCCCl)NNc1nccc(Nc2ccc(S(=O)(=O)Nc3ccncc3)cc2)n1`, the growth was 92.7%. Turning to `Cn1cc(-c2csc(-c3cn(C(=O)OC(C)(C)C)c4ccccc34)n2)c2ccnc(Cl)c21`, the growth was 96.5%.

Take `COc1ccc2c(c1)c(-c1nonc1-c1cn(C)c3ccc(OC)cc13)cn2C`: the growth is 41.8%. As for `COc1cccc(/C=C/C(=O)c2cc3c(N)c(C(=O)Nc4ccccc4C)sc3nc2C)c1`, the growth was 27.3%. Consider `CCCCCCCC/C=C\CCCCCCCCOc1ccccc1CC(=O)NCC[N+]1(C)CCCCC1`, for which the growth was 88.2%. Regarding `CCOC(=O)c1n[nH]n2c1nc(=O)c1cnn(C)c12`, the growth was 99.6%. For `CCN(CC)c1ccc(/C=N\NC(=O)c2cccc(Nc3ccnc(C(F)(F)F)c3)c2)c(O)c1`, the growth is 87.5%. On to `COC(=O)/C(CCC=C(C)C)=C1\[C@@H](OC(C)=O)C[C@@]2(C)[C@H]1CC(=O)[C@H]1[C@@]3(C)CCC(N4CCCC4)[C@@H](C)[C@@H]3CC[C@@]12C` (stereo not given in full), for which the growth is 105%.

For the compound `O=C(c1ccc(Cl)cc1Cl)N1c2ccccc2Sc2ccccc21`, the growth is 88.7%. Take `CC(C)[C@@]12C[C@@H](OC(=O)COC(=O)c3ccccc3)[C@@](C)(O1)[C@@H]1CC[C@@H](C)[C@H]1[C@@H]2OC(=O)/C=C/c1ccccc1`: the growth was 103%. The value for `COC(=O)C1=Nc2ccc(F)cc2/C1=C\c1sc(Nc2ccc(O)cc2)nc1O` was 47.3%; that for `COc1ccc(NC(=O)c2sc3nc4c(cc3c2N)CCCC4)cc1` was 34.9%; that for `CCOC(=O)c1c(C)c2c(n1C)CSc1cc(S(=O)(=O)c3ccccc3)c(=O)[nH]c1-2` was 30.7% [100 µM].

Take `O=C1/C(=C/c2ccc(C(F)(F)F)cc2)COc2ccc(O)c(O)c21`: the growth was 98%.

In the case of `CCNCc1ccc(O)c2ncccc12`, the growth is 15.4%. As to `C=C(c1ccc(C(=O)O)cn1)c1cc2c(cc1C)C(C)(C)CCC2(C)C`, the growth was 84%. `COc1ccc(Cn2cc(C(=O)N=Nc3c(O)[nH]c4c(Cl)cccc34)nn2)cc1`: the growth was 93.2%. With `CC(C)=CC(=O)N[C@@H]1CC2CCC3C(CC[C@@]4(C)C3CC[C@@H]4C(C)N(C)C)[C@@]2(C)C[C@@H]1O` (stereo not given in full), the growth is 124%. The figure for `CCCCCCC(=O)Nc1ncc(Cc2ccc(C)cc2)s1` is 63.4%; for `O=C1c2cccnc2C(=O)c2c1c(C(=O)OCCCN1CCCCC1)c1ccccn21` it is -47.3% (active); for `CC(C)CSc1oc(-c2ccccc2)nc1S(=O)(=O)c1ccccc1` it is 95.9%.

For the compound `Nc1nc(C(=O)N/N=C/c2ccc(N3CCOCC3)cc2)nn1-c1ccc(S(N)(=O)=O)cc1`, the growth is 104%. The value for `COc1ccc(C2C3=C(COC3=O)N(CCO)c3cc4c(cc32)OCCO4)cc1OC` (stereo not given) was 55.3%; that for `CCOC(=O)/C=C/c1c(C)[nH]c(=O)[nH]c1=O` was 30.1%. Turning to `COc1ccc(/C(C)=C(\c2ccc(OCCN3CCCCCC3)cc2)c2ccc(OC(=O)c3ccccc3)cc2)cc1`, the growth was 54.6%.

For the compound `c1ccc(CCc2ccccc2-c2cc(-c3ccccc3)on2)cc1`, the growth is 86.4%.
